CYP2C9 activ = activators of human CYP2C9; P11712; 96,000 tested, 1.4% active; recombinant CYP2C9, luciferin-H conversion, luminescence; active compounds read high; factor 1 = untreated enzyme, 0 = blocked; AID 1024; activation factor at 5 µM;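 active = activation factor of 2 or more for CYP2C9 at a 5 µM dose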;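 note: 0 = sulfaphenazole-blocked wells and 1 = vehicle-only wells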
CYP2C9 inh = human CYP2C9 inhibition; P11712; CYP2C9 Supersomes, luciferin-H conversion, luminescence; inhibition, % at 5 µM; 96,000 tested, 20% active; AID 777;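 active = blocking of liver enzyme CYP2C9 beyond about 50% at 5 µM, limit read from the data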
PLK1 kinase inh = PLK1 (human) kinase inhibition. recombinant PLK1 kinase, TR-FRET peptide phosphorylation. inhibition, % at 10 µM. 97,000 tested, 0.53% active. P53350;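 active = inhibition of 50% or more in the single-concentration screen; inactive = inhibition below 50%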;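 note: 0% = DMSO max control and 100% = H-89 dihydrochloride min control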
Target sequence (P53350 whole entry, looked up): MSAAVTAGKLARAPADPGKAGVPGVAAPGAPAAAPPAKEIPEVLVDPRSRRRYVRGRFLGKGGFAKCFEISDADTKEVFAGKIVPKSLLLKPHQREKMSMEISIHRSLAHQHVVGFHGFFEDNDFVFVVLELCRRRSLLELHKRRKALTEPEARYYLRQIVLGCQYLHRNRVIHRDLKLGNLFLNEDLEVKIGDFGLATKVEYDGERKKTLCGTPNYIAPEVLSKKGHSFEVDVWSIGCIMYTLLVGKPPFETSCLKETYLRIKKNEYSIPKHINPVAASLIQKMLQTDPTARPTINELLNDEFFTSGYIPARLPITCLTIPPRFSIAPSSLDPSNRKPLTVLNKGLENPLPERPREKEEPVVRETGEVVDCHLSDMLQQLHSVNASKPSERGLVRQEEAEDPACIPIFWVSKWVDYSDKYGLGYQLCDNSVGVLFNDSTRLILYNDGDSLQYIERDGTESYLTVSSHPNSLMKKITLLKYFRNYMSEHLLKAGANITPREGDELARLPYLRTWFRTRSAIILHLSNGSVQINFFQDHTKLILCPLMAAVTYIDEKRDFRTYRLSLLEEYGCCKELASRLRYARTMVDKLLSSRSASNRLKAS
PLK1 PBD inh = inhibitors of human Plk1 polo box domain binding | P53350 | Plk1 PBD phosphopeptide binding, fluorescence polarization | inhibition, %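 (tested at about 20 µM)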 | 97,000 tested, 0.13% active | AID 693; in the data active = inhibition above about 34%, passing the limit was not always enough
CYP2C19 inhib = human CYP2C19 inhibition. P33261. CYP2C19 Supersomes, luciferin-H EGE luminescence, 30 min. inhibition, % at 5 µM. 96,000 tested, 21% active. AID 778;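 active = CYP2C19 inhibition above a set limit at 5 µM in the primary screen, cut at about 50% in these data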;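 note: plate controls were negative control wells for no effect and 2.5 mM tranylcypromine positive control for full effect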
CYP2C19 activ = increases human CYP2C19 enzyme activity; P33261; recombinant CYP2C19, luciferin-H EGE luminescence; active compounds read high; 0 = fully inhibited enzyme, 1 = untreated enzyme; activation factor at 5 µM; 96,000 tested, under 10 active; AID 1025;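 active = activation factor of at least 2 at 5 µM in the primary screen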;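 note: 0 = wells with 2.5 mM tranylcypromine and 1 = vehicle-only wells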
* hit, by the source's call; · = no result shown. Rows were chosen to be rich in hits. Some 28% of all compounds tested hit in one or more screens of this group.

SMILES	CYP2C9 activ	CYP2C9 inh	PLK1 kinase inh	PLK1 PBD inh	CYP2C19 inhib	CYP2C19 activ
Cc1ccc(S(=O)(=O)NCC(=O)Nc2ccc(C(F)(F)F)cc2)cc1	0.9	9	-15	5	24	0.8
CNC(=S)NN(c1ccccc1)c1ccccc1	0.9	8	-8	5	78*	0.2
CC1(C)Oc2ccc(C(=O)N3CCCC3)cc2N(CC(=O)NCc2ccccc2)C1=O	0.9	13	4	12	26	0.7
O=C(Cn1nnc(-c2cccc(C(F)(F)F)c2)n1)NC1CCCC1	2.5*	-149	·	·	2	1
COC(=O)CN1C(=S)N(Cc2ccccc2)C(=O)C1CC(=O)Nc1ccc(Br)cc1 (configuration not stated)	0.7	28	-9	1	12	0.9
O=P(COCCOCP(=O)(c1ccccc1)c1ccccc1)(c1ccccc1)c1ccccc1	0.8	16	-20	4	13	0.9
CCn1c(COc2ccc3c(c2)CCCC3)nnc1SCC(=O)Nc1nccs1	0.9	7	-6	2	10	0.9
O=c1c2c3c(sc2ncn1Cc1ccc(F)cc1)CCC3	0.2	78*	28	-20	81*	0.2
C=CCn1c(SCC(=O)NCc2ccco2)nc2sc(C)c(C)c2c1=O	·	·	-8	13	·	·
Cc1ccc(-c2nn(-c3ccccc3)cc2C2CC(c3cccs3)=NN2C(=O)CCCC(=O)O)cc1 (configuration not stated)	0.4	61*	-6	-25	9	0.9
Cc1cccc(C)c1NC(=O)c1sccc1SCc1cccc(C(F)(F)F)c1	0.3	73*	-7	4	69*	0.3
COc1ccc(NC(=O)CN2c3cccc4cccc(c34)S2(=O)=O)cc1	2.8*	-184	-7	-11	18	0.8
Cc1cc2oc(=O)c3c(c2cc1OCc1nn[nH]n1)CCCC3	0.6	38	-13	-4	13	0.9
CCN(CC)S(=O)(=O)c1ccc(C(=O)OCC(=O)N2CCN(C(=O)c3ccco3)CC2)cc1	0	96*	·	·	15	0.8
CCOC(=O)N1CCN(S(=O)(=O)c2cccs2)CC1	0.8	24	-7	4	57*	0.4
CN(C(=O)C1CCOC1)c1nnc(-c2ccncc2)s1 (configuration not stated)	0.8	24	-6	-4	98*	0
COC(=O)c1ccccc1NC(=O)Cn1ccnc1	0.2	84*	-14	3	100*	0
O=C(NCCc1ccccc1F)[C@@H]1CSC2c3ccccc3C(=O)N21 (some centres not stated)	0.7	30	-1	-6	14	0.9
CCOc1cc(/C=C2/SC(=O)N(CC(=O)N3CCc4ccccc4C3)C2=O)ccc1OCC(=O)O	1	3	-6	-27	1	1
CCOC(=O)C1=C(C)OC(N)=C(C#N)C1c1ccsc1 (configuration not stated)	0.8	21	-1	13	63*	0.4
Cc1ccc(Nc2nc(-c3sc(NC(=O)c4ccc([N+](=O)[O-])cc4)nc3C)cs2)cc1	0.7	26	-21	-11	36	0.6
O=C(CN1C(=O)C2C3C=CC(C3)C2C1=O)Nc1nc(SCc2ccc(Cl)cc2)n[nH]1 (configuration not stated)	0.7	32	-11	9	60*	0.4
CCn1c(SCC(=O)c2ccccc2)nnc1-c1cccs1	0.8	16	-6	10	69*	0.3
CCN1c2ccccc2NC2C1C(C(C)=O)C(=O)N2c1ccc(Cl)cc1 (configuration not stated)	0.2	79*	-14	-11	92*	0.1
O=C(NC(=S)Nc1nc(-c2ccc(Br)cc2)cs1)c1cccnc1	0.7	27	-6	19	-11	1.1
O=C1c2ccccc2C(=O)N1CCc1csc(-c2ccc(F)cc2)n1	1	1	-1	26	100*	0
CCOC(=O)/C(C#N)=C1/SC(C)C(=O)N1c1ccc(Br)cc1 (configuration not stated)	0.3	72*	2	-13	95*	0
Clc1ccccc1-c1nn2c(COc3ccccc3)nnc2s1	0.2	82*	-10	-4	95*	0.1
Cc1ccc2c(c1)nnn2C1CCN(CC(=O)N2c3ccccc3CC2C)CC1 (configuration not stated)	1.2	-15	-6	-34	30	0.7
CC(O)(CS(=O)(=O)Cc1ccccc1)C(=O)Nc1ccc(C(F)(F)F)cc1 (configuration not stated)	0.9	15	-5	34	45	0.5

Screens from PubChem BioAssay.
